Reference: PubChem BioAssay (NCATS)
For some assays here: Entries with a potency or affinity are not part of this list. Calls of active or inactive are those of the source.

Assays:
[1] = Ebola virus entry assay, green fluorescence channel
[2] = Ebola virus entry assay, blue channel fluorescence
[3] = Ebola virus entry assay, green fluorescence channel; remark: listed apart in the source
[4] = Ebola virus entry assay, ratio channel readout
[5] = Ebola virus entry assay, blue channel fluorescence; remark: listed apart in the source
[6] = Ebola virus entry assay, ratio channel
[7] = Ebola virus entry assay, green channel fluorescence
For efficacy in this document: 0% is about no effect.

O=P(O)(O)C(O)(Cc1cccnc1)P(=O)(O)O
inactive: efficacy [1] -17.5% | outcome [2] | outcome [3] | outcome [4] | outcome [5] | outcome [6] | outcome [7]

CC[N+](C)(C)c1cccc(O)c1
inactive: efficacy [1] -13.4% | outcome [2] | outcome [3] | outcome [4] | outcome [5] | outcome [6] | outcome [7]

O=c1n(CCCN2CCN(c3cccc(Cl)c3)CC2)nc2ccccn12
inactive: efficacy [1] 33.5% | outcome [2] | outcome [3] | outcome [4] | outcome [5] | outcome [6] | outcome [7]

Clc1ccc(C(c2ccccc2Cl)C(Cl)Cl)cc1 (stereo not given)
inactive: efficacy [1] -31.8% | outcome [2] | outcome [3] | outcome [4] | outcome [7]
active: AC50 [5] 31.6 µM | AC50 [6] 22.4 µM

CCCCN1C[C@H](O)[C@@H](O)[C@H](O)[C@H]1CO
inactive: efficacy [1] 19.9% | outcome [2] | outcome [3] | outcome [4] | outcome [5] | outcome [6] | outcome [7]

C=C[C@H]1CN2CC[C@H]1C[C@@H]2[C@@H](O)c1ccnc2ccc(OC)cc12
inactive: efficacy [1] 36.3% | outcome [2] | outcome [3] | outcome [4] | outcome [6] | outcome [7]
active: AC50 [5] 20 µM

Nc1nnc(-c2cccc(Cl)c2Cl)c(N)n1
inactive: efficacy [1] -18.2% | outcome [2] | outcome [3] | outcome [4] | outcome [5] | outcome [6] | outcome [7]

NS(=O)(=O)Cc1noc2ccccc12
inactive: efficacy [1] -13.2% | outcome [2] | outcome [3] | outcome [4] | outcome [5] | outcome [6] | outcome [7]

CCC1C(=O)OCC1Cc1cncn1C (stereo not given)
inactive: efficacy [1] -25.5% | outcome [2] | outcome [3] | outcome [4] | outcome [5] | outcome [6] | outcome [7]

CN1CCC[C@@H]1Cc1c[nH]c2ccc(CCS(=O)(=O)c3ccccc3)cc12
active: AC50 [5] 25.1 µM | AC50 [6] 25.1 µM
inactive: efficacy [1] 20.7% | outcome [2] | outcome [3] | outcome [4] | outcome [7]

CCCCNC(=O)NS(=O)(=O)c1ccc(C)cc1
inactive: efficacy [1] -19.2% | outcome [2] | outcome [3] | outcome [4] | outcome [5] | outcome [6] | outcome [7]

Cc1ccc(C(=O)c2cc(O)c(O)c([N+](=O)[O-])c2)cc1
inactive: efficacy [1] 31.1% | outcome [2] | outcome [3] | outcome [4] | outcome [5] | outcome [6] | outcome [7]

COc1c(C)c2c(c(O)c1C/C=C(\C)CCC(=O)OCCN1CCOCC1)C(=O)OC2
inactive: efficacy [1] -9.5% | outcome [2] | outcome [3] | outcome [4] | outcome [5] | outcome [6] | outcome [7]

O[C@@H]1CO[C@H]2[C@@H]1OC[C@@H]2O
inactive: efficacy [1] 15.8% | outcome [2] | outcome [3] | outcome [4] | outcome [5] | outcome [6] | outcome [7]

NC(=O)NO
inactive: efficacy [1] 10% | outcome [2] | outcome [3] | outcome [4] | outcome [5] | outcome [6] | outcome [7]

Cc1cn([C@H]2C=C[C@@H](CO)O2)c(=O)[nH]c1=O
inactive: efficacy [1] 10.9% | outcome [2] | outcome [3] | outcome [4] | outcome [5] | outcome [6] | outcome [7]

CCC(C)(C)C(=O)O[C@H]1C[C@@H](C)C=C2C=C[C@H](C)[C@H](CC[C@@H]3C[C@@H](O)CC(=O)O3)[C@H]21
inactive: efficacy [1] 37.4% | outcome [2] | outcome [3] | outcome [4] | outcome [5] | outcome [7]
active: AC50 [6] 7.08 µM

CC(=O)N[C@@H](CS)C(=O)O
inactive: efficacy [1] -17.9% | outcome [2] | outcome [3] | outcome [4] | outcome [5] | outcome [6] | outcome [7]

CCOc1ccccc1OCCN[C@H](C)Cc1ccc(OC)c(S(N)(=O)=O)c1
inactive: efficacy [1] -10.5% | outcome [2] | outcome [3] | outcome [4] | outcome [5] | outcome [6] | outcome [7]

CCCC(=O)Nc1ccc(OCC(O)CNC(C)C)c(C(C)=O)c1 (stereo not given)
inactive: efficacy [1] 8.06% | outcome [2] | outcome [3] | outcome [4] | outcome [5] | outcome [6] | outcome [7]

CCCCNc1ccc(C(=O)OCCOCCOCCOCCOCCOCCOCCOCCOCCOC)cc1
inactive: efficacy [1] 14% | outcome [2] | outcome [3] | outcome [4] | outcome [5] | outcome [6] | outcome [7]

Cn1c(=O)c2c(ncn2CC(O)CO)n(C)c1=O (stereo not given)
inactive: efficacy [1] -15% | outcome [2] | outcome [3] | outcome [4] | outcome [5] | outcome [6] | outcome [7]

Cc1cccc(Nc2ccccc2C(=O)O)c1C
inactive: efficacy [1] 32.2% | outcome [2] | outcome [3] | outcome [4] | outcome [5] | outcome [6] | outcome [7]

C[C@](N)(Cc1ccc(O)c(O)c1)C(=O)O
active: AC50 [5] 15.8 µM | AC50 [6] 22.4 µM
inactive: efficacy [1] 20.7% | outcome [2] | outcome [3] | outcome [4] | outcome [7]

CCCCCOC(=O)Nc1nc(=O)n([C@@H]2O[C@H](C)[C@@H](O)[C@H]2O)cc1F
inactive: efficacy [1] 20.9% | outcome [2] | outcome [3] | outcome [4] | outcome [5] | outcome [6] | outcome [7]

NS(=O)(=O)c1cc2c(cc1C(F)(F)F)NCNS2(=O)=O
inactive: efficacy [1] -34.5% | outcome [2] | outcome [3] | outcome [4] | outcome [5] | outcome [6] | outcome [7]

COc1c(C)c2c(c(O)c1C/C=C(\C)CCC(=O)O)C(=O)OC2
inactive: efficacy [1] 11.2% | outcome [2] | outcome [3] | outcome [4] | outcome [5] | outcome [6] | outcome [7]

COc1ccc(-c2cc(=S)ss2)cc1
inactive: efficacy [1] -17.7% | outcome [2] | outcome [3] | outcome [4] | outcome [5] | outcome [6] | outcome [7]

O=C1Nc2ccc(Cl)cc2[C@@](C#CC2CC2)(C(F)(F)F)O1
active: AC50 [5] 17.8 µM | AC50 [6] 22.4 µM
inactive: efficacy [1] -11.3% | outcome [2] | outcome [3] | outcome [4] | outcome [7]

Cc1[nH]c(=O)c(C#N)cc1-c1ccncc1
inactive: efficacy [1] -19.3% | outcome [2] | outcome [3] | outcome [4] | outcome [5] | outcome [6] | outcome [7]

CN(CCOc1ccc(NS(C)(=O)=O)cc1)CCc1ccc(NS(C)(=O)=O)cc1
inactive: efficacy [1] 20.2% | outcome [2] | outcome [3] | outcome [4] | outcome [5] | outcome [6] | outcome [7]

CNS(=O)(=O)CCc1ccc2[nH]cc(C3CCN(C)CC3)c2c1
inactive: efficacy [1] -15% | outcome [2] | outcome [3] | outcome [4] | outcome [5] | outcome [6] | outcome [7]

C=C(c1ccc(C(=O)O)cc1)c1cc2c(cc1C)C(C)(C)CCC2(C)C
inactive: efficacy [1] 22.5% | outcome [2] | outcome [3] | outcome [4] | outcome [5] | outcome [6] | outcome [7]

CC(C)(O)c1ccccc1CC[C@@H](SCC1(CC(=O)O)CC1)c1cccc(/C=C/c2ccc3ccc(Cl)cc3n2)c1
inactive: efficacy [1] 12.9% | outcome [2] | outcome [3] | outcome [4] | outcome [5] | outcome [6] | outcome [7]

N[C@@H](Cc1cc(I)c(Oc2cc(I)c(O)c(I)c2)c(I)c1)C(=O)O
inactive: efficacy [1] -10% | outcome [2] | outcome [3] | outcome [4] | outcome [5] | outcome [6] | outcome [7]

Cn1cnc([N+](=O)[O-])c1Sc1ncnc2nc[nH]c12
inactive: efficacy [1] 14.5% | outcome [2] | outcome [3] | outcome [4] | outcome [5] | outcome [6] | outcome [7]

CCOc1ccc2ccccc2c1C(=O)N[C@@H]1C(=O)N2[C@@H]1SC(C)(C)[C@@H]2C(=O)O
inactive: efficacy [1] 20.5% | outcome [2] | outcome [3] | outcome [4] | outcome [5] | outcome [6] | outcome [7]

NNc1nncc2ccccc12
inactive: efficacy [1] -27.3% | outcome [2] | outcome [3] | outcome [4] | outcome [5] | outcome [6] | outcome [7]

Cc1oncc1C(=O)Nc1ccc(C(F)(F)F)cc1
inactive: efficacy [1] -17.5% | outcome [2] | outcome [3] | outcome [4] | outcome [5] | outcome [6] | outcome [7]

CCN(CC)CCNC(=O)c1cc(Cl)c(N)cc1OC
inactive: efficacy [1] -12.5% | outcome [2] | outcome [3] | outcome [4] | outcome [5] | outcome [6] | outcome [7]

CO[C@@]12[C@H](COC(N)=O)C3=C(C(=O)C(C)=C(N)C3=O)N1C[C@@H]1N[C@@H]12
inactive: efficacy [1] 19.7% | outcome [2] | outcome [3] | outcome [4] | outcome [5] | outcome [6] | outcome [7]

CC1(C)S[C@@H]2[C@H](NC(=O)Cc3ccccc3)C(=O)N2[C@H]1C(=O)O (tested in a mixture with another compound)
inactive: efficacy [1] -23.1% | outcome [2] | outcome [3] | outcome [4] | outcome [5] | outcome [6] | outcome [7]

NCCC(O)(P(=O)(O)O)P(=O)(O)O
inactive: efficacy [1] -9.39% | outcome [2] | outcome [3] | outcome [4] | outcome [5] | outcome [6] | outcome [7]

COc1nc(N)nc2c1ncn2[C@@H]1O[C@H](CO)[C@@H](O)[C@@H]1O
inactive: efficacy [1] -33.2% | outcome [2] | outcome [3] | outcome [4] | outcome [5] | outcome [6] | outcome [7]

CCCc1cc(=O)[nH]c(=S)[nH]1
inactive: efficacy [1] 10.6% | outcome [2] | outcome [3] | outcome [4] | outcome [5] | outcome [6] | outcome [7]

N[C@@H](C(=O)N[C@@H]1C(=O)N2C(C(=O)O)=C(Cl)CS[C@H]12)c1ccccc1
inactive: efficacy [1] 26% | outcome [2] | outcome [3] | outcome [4] | outcome [5] | outcome [6] | outcome [7]

Cc1cc(C)cc(OCC2CNC(=O)O2)c1 (stereo not given)
inactive: efficacy [1] -18.5% | outcome [2] | outcome [3] | outcome [4] | outcome [5] | outcome [6] | outcome [7]

CN(C/C=C/C#CC(C)(C)C)Cc1cccc2ccccc12
inactive: efficacy [1] -24.6% | outcome [2] | outcome [3] | outcome [4] | outcome [6] | outcome [7]
active: AC50 [5] 28.2 µM

Oc1ccc(C2CNCCc3c2cc(O)c(O)c3Cl)cc1 (stereo not given)
inactive: efficacy [1] 16.5% | outcome [2] | outcome [3] | outcome [4] | outcome [5] | outcome [6] | outcome [7]

Cc1nccn1CC1CCc2c(c3ccccc3n2C)C1=O (stereo not given)
active: AC50 [5] 22.4 µM | AC50 [6] 22.4 µM
inactive: efficacy [1] -22.2% | outcome [2] | outcome [3] | outcome [4] | outcome [7]
